Holding throughout (assay): NCI-60 one-dose screen, 48 h (100 = growth as untreated, 0 = no growth, -100 = all killed)
Conditions in all cases: 10 µM unless noted

Test [1] deals with SK-MEL-2 melanoma.
For test [2], the system named is EKVX NSCLC.
Test [3] concerns SN12C renal.
For test [4], the system named is UO-31 renal.
Test [5] deals with TK-10 renal.
Test [6] has as its system ACHN renal.
Test [7] has as its system CCRF-CEM leukemia.
In test [8] the test system is MOLT-4 leukemia.
The subject of test [9] is SR leukemia.
Test [10] concerns A498 renal.

Experimental findings from PubChem BioAssay (NCI) are described below.

The panel holds about 83,000 compounds, 20% with a hit somewhere; the sample as a whole holds those more often.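 Activity criterion: percent growth below 10, measured after cells in 96-well plates were exposed to a single compound concentration for 48 hours.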 Unmarked numbers belong to inactive results. Activity calls are given as the source filed them.

For `C=CCn1c(SCC(=O)Nc2ccc(C(=O)/C=C/c3ccc(Cl)cc3)cc2)nnc1-c1cc(OC)c(OC)c(OC)c1`, the growth in [1] is 103%; in test [2], 92.3%; in test [3], 79.7%; in [4], 66.5%; in test [5] it was 102%; in test [6] it was 106%. Further, the growth in test [7] was 84.6%; in test [8], 70.8%; in [9], 72.9%.
Take `CCCCCCC/C=C/[C@H]1O[C@]23C(=O)C[C@@]4(C[C@@H](OC5OC(CO)C(O)C(O)C5O)C[C@@H]4[C@H]2C=C1C)OC3=O` (stereo partly specified): the growth is -9.46% (active) in [1]; 86.9% in test [2]; 26.7% in test [3]; 3.36% (active) in test [4]; 35.8% in [5]; 4.9% (active) in test [6]. For the same molecule, the growth was 19% in [7], 8.32% (active) in test [8] and 6.22% (active) in test [9].
As to `CCN(CC)CC#CCOC(=O)[C@]1(C)CCC[C@]2(C)[C@H]3C[C@H]4C(C(C)C)=C[C@]3(CC[C@H]21)[C@@H]1C(=O)CCC(=O)[C@@H]14`, the growth in test [1] was 72.3%; in [2], 55.9%; in [3] it was 57.1%; in test [4] it was 50.9%; in test [5] it was 95.4%; in test [6], 72.5%. Besides, the growth in [7] is 20.5%; in test [8] it was 10.7%; in test [9] it was 10.2%.
`Oc1c(CCl)cc(Cl)cc1Cc1cc(Cl)cc(Cc2cc(Cl)cc(CCl)c2O)c1O`: the growth was -16.6% (active) in [1]; 21% in test [2]; 8.92% (active) in test [3]; 32% in [4]; 17.7% in test [5]; 22.7% in test [6]. The growth was 13.5% in test [7], 21% in test [8] and 40.8% in [9].
In the case of `CCOC(=O)/C(=C/c1c(-c2ccccc2)[nH]c2ccccc12)C(=O)c1ccc(Cl)cc1`, the growth in test [1] was 61.8%; in test [2], 30.6%; in [3], 56%; in test [4], 57.9%; in test [5] it was 82.2%; in test [6], 19.3%. Besides, the growth in [7] is 14.5%; in test [8], 1.71% (active); in test [9], 9.07% (active).
Turning to `Nc1c(C(=O)Nc2ccccn2)sc2nc3c(cc12)C(=O)CCC3`, the growth was 32.9% in [1]; 34.4% in test [2]; 43.6% in [3]; 59.3% in [4]; 64.2% in test [5]; 59.5% in [6]. The growth in test [7] was 47.9%; in [8] it was 69.7%; in [9] it was 40.6%.
With `Nc1cccc(C(=O)Nc2ccc3c(O)c(N=Nc4ccc(N=Nc5ccc(S(=O)(=O)O)cc5)cc4)c(S(=O)(=O)O)cc3c2)c1`, the growth in [1] was 108%; in test [2] it was 103%; in [3], 106%; in [4], 90.2%; in test [5] it was 101%; in [6] it was 105%. Moreover, the growth in test [7] was 96.6%; in test [8] it was 84.6%; in test [9], 77.4%.
Turning to `Cc1cccc(C)c1NC(=O)CN(CC(C)C)CC(O)COc1ccccc1` (stereo unspecified), the growth in [1] was 93.8%; in test [2] it was 85.2%; in test [3], 104%; in [4] it was 85.8%; in test [5], 96.9%; in [6], 104%. Moreover, the figures for the growth in test [7], in [8] and in [9] were 96.9%, 88.2% and 92.1%, respectively.
With `C=C(C)[C@@H]1CC[C@]2(C(=O)N=C=S)CC[C@]3(C)[C@H](CC[C@@H]4[C@@]5(C)CCC(=O)C(C)(C)[C@@H]5CC[C@]43C)[C@@H]12`, the growth is 27.3% in [1]; 32.4% in [2]; 19.2% in test [3]; 34.8% in test [4]; 42.3% in test [5]; 27.6% in test [6]. Moreover, the growth is 28.1% in test [7], 25.6% in test [8] and 27.6% in test [9].
On to `NC(N)=NC(N)=Nc1cc2ccccc2c2ccccc12`, for which the growth was 5.61% (active) in test [1]; 58% in test [2]; 35.4% in test [3]; 32.6% in test [4]; 20.8% in [5]; 22.9% in test [6]. The growth in [7] was 38.6%; in test [8], 9.61% (active); in test [9], -2.98% (active).
Take `O=C(Nc1ccccc1)NS(=O)(=O)c1c[nH]c(=S)[nH]c1=O`: the growth is 91.5% in [1]; 99.6% in [2]; 103% in test [3]; 89.3% in test [4]; 97.6% in [5]; 108% in test [6]. For the same molecule, the growth in test [7] was 113%; in [8] it was 90.8%; in test [9], 87.3%.
`Cc1ccccc1NC(=O)c1sc2nc(C)c(C(C)O)cc2c1N` (stereo unspecified): the growth in test [1] was 34.4%; in test [2] it was 75.7%; in test [3], 51.3%; in [4], 69.6%; in test [5] it was 51.5%; in test [6] it was 78.3%. The growth in test [7] was 45.7%; in test [8], 32.6%; in test [9], 4.46% (active).
Turning to `O=C(O)c1ccc(-n2cc(/C=N/Nc3ccc(Cl)cc3Cl)c(-c3ccccc3)n2)cc1`, the growth in test [1] was 91.6%; in test [2] it was 77%; in [3], 102%; in test [4], 67.5%; in test [5], 109%; in test [6], 83%. The growth in test [7] is 93.8%; in test [8] it was 88.9%; in test [9], 86.2%.
With `CC[C@]12C=CCN3CC[C@@]4(c5ccc(OC)cc5N(C)[C@H]4[C@@](O)(C(=O)OC)[C@@H]1OC(=O)CCC(=O)O[C@H]1CC[C@H]4[C@@H]5CC[C@H]6CC(=O)CC[C@]6(C)[C@H]5CC[C@]14C)[C@@H]32`, the growth in [1] was 8.52% (active); in test [2], 21.2%; in test [3], 24.8%; in test [4] it was 13.3%; in test [5], 21.2%; in [6], 19.1%. In addition, the growth in [7] was 7.55% (active); in [8], 1.58% (active); in [9] it was -10.4% (active).
Regarding `CC1(C)Cc2c(Br)c(Br)c(Br)c(OCC(O)CN3CCOCC3)c2O1` (stereo unspecified), the growth in test [1] was -46.5% (active); in [2] it was 102%; in [3], 104%; in test [4], -87.3% (active); in test [5], 67%; in test [6] it was 93.4%. Moreover, the growth in [7] was 9.89% (active); in test [8], 40.1%; in test [9], 24.9%.
As for `Nn1c(SCC(=O)Nc2ccc(Cl)cc2)nnc1-c1cc(F)c(Cl)cc1Cl`, the growth in [1] is 83.4%; in test [2], 90.9%; in test [3], 97.8%; in [4] it was 69.9%; in test [5], 97.6%; in [6] it was 87.2%. For the same molecule, the figures for the growth in [7], in [8] and in test [9] were 92.8%, 80.4% and 56.5%, respectively.
Take `CSc1nc(-c2ccc(F)cc2)c(C#N)c(N2CCOCC2)n1`: the growth was 101% in [1]; 88.6% in [2]; 98.8% in test [3]; 80.3% in [4]; 104% in test [5]; 90.1% in test [6]. Besides, the results for the growth in test [7], in [8] and in test [9] were 81%, 86.5% and 85.9%, respectively.
With `CCOC(=O)c1c(-c2ccc(O)cc2)c(C#N)c2c(C#N)c(N)nn2c1N`, the growth was 44.9% in [1]; 71.6% in test [2]; 81.7% in test [3]; 69.9% in test [4]; 82.8% in [5]; 88% in test [6]. For the same molecule, the growth in [7] is 35.7%; in [8] it was 23.7%; in [9], 22.3%.
For `C=C1C(=O)O[C@H]2[C@H]1CC/C(COC(=O)c1cccnc1N)=C\CC[C@@]1(C)O[C@@H]21`, the growth in test [1] was 39.1%; in test [2] it was 34.1%; in test [3], 10.4%; in test [4] it was 13.3%; in [5], -6.51% (active); in test [6] it was -3.75% (active). The figures for the growth in test [7], in [8] and in test [9] were -3.91% (active), 8.57% (active) and 2.93% (active), respectively.
In the case of `CN(CCC#N)C(=O)Nc1ccccc1`, the growth in test [1] is 98.7%; in test [2], 105%; in [3], 111%; in test [4], 87.3%; in test [5] it was 84.1%; in test [6], 110%. The growth was 111% in test [7], 99.7% in [8] and 96.5% in test [9].
In the case of `CCOC(=O)c1sc(/N=C2\NC(=O)/C(=C/c3ccc(N4CCN(C)CC4)cc3)S2)nc1C`, the growth is 98% in test [1]; 96.7% in test [2]; 111% in test [3]; 84.6% in test [4]; 116% in test [5]; 108% in [6]. Besides, the growth in test [7] was 91.7%; in [8], 88.9%; in [9], 101%.
For the molecule `Cc1nc2sc(C(=O)Nc3ccccc3)c(N)c2cc1C(C)O` (stereo unspecified), the growth in test [1] is 39.3%; in [2], 76.1%; in test [3], 43.2%; in test [4], 61.6%; in test [5], 65.9%; in test [6], 54.2%. The growth in test [7] was 16.6%; in test [8] it was 25.7%; in [9], 11.7%.
As for `O=C1NC(c2ccc(F)cc2)N=C2C(c3ccccc3)=NOC12` (stereo unspecified), the growth was 108% in test [1]; 99.8% in test [2]; 104% in test [3]; 97.4% in [4]; 106% in [5]; 107% in test [6]. Besides, the growth in test [7] was 102%; in [8] it was 116%; in test [9], 112%.
For `O=c1c2ccccc2n(CC(O)CN2CCCC2)c2c(Br)cccc12` (stereo unspecified), the growth in test [1] was 112%; in [2], 99.1%; in test [3] it was 109%; in [4], 89.1%; in [5] it was 106%; in test [10], 71.8%. Also, the figures for the growth in [7], in [8] and in test [9] were 82.3%, 104% and 77%, respectively.
